# PrP UTR inh: suppresses PrP 5' UTR mRNA reporter expression; cell-based PrP 5' UTR mRNA reporter, plate reader; inhibition, % (no concentration beside the values); 340,000 tested, 0.35% active; AID 488862; in the data active = inhibition above about 52%; also: 0 = median of the neutral control wells
# Yp Topo-I inh: Y. pestis Topo-I inhibition via cleavage products. 360,000 tested, 0.064% active. activity, % at 10 µM. Y. pestis Topo-I cleavage product accumulation, plate reader; in the data active = activity above about 50%, passing the limit was not always enough
# Mtb hypoxia rep: Mtb hypoxia fluorescent reporter inhibition | M. tuberculosis hypoxia-regulated fluorescent reporter, fluorescence | fluorescence inhibition, % (concentration not given with the values) | 300,000 tested, 0.1% active | AID 1159583; in the data active = fluorescence inhibition mostly above about 23%, no sharp cut-off; inactive = mostly below about 17%
# FBA Mtb inh: inhibits M. tuberculosis FBA enzyme. inhibition, % at 1 µM. purified M. tuberculosis FBA, fluorescence read-out. 360,000 tested, 2.3% active. AID 588726. P9WQA3;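 also: 0% = vehicle and 100% = reference inhibitor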
# Target sequence (P9WQA3 whole entry, looked up): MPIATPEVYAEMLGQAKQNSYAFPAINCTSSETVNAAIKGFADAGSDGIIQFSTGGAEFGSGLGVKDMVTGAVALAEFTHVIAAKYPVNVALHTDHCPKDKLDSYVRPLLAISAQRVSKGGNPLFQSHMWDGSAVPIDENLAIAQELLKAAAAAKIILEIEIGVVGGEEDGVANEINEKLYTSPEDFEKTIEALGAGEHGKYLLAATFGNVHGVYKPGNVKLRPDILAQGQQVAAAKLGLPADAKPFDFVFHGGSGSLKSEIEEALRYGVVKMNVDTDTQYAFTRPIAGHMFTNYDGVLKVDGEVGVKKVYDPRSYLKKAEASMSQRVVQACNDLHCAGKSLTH
# PrPC surface inh: inhibitors of human cell surface prion protein PrPC; TR-FRET read-out; inhibition, % at 13.8 µM; 370,000 tested, 0.43% active; AID 720596; in the data active = inhibition above about 24%; also: 0% = median of the test wells and 100% = reference compound wells
# GDH-TPI counter-1: inhibits GDH-TPI coupling enzymes, artifact for Mtb FBA screen; 360,000 tested, 1.2% active; GDH-TPI coupled enzyme counterscreen, NADH absorbance; inhibition, % at 4.8 µM; in the data active = inhibition above about 30%;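 also: 0% = DMSO wells and 100% = wells lacking the enzyme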
# Mtb FBA inh conf: confirmation of M. tuberculosis fructose-bisphosphate aldolase inhibitors; shares compounds with FBA Mtb inh; purified M. tuberculosis FBA, fluorescence read-out; inhibition, % at 1 µM; 5,600 tested, 78% active; AID 651616;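 also: 0% = vehicle wells and 100% = reference inhibitor wells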
# GDH-TPI counter-2: inhibits GDH-TPI coupling enzymes, flagging Mtb FBA hits | inhibition, % at 1 µM | GDH-TPI coupled enzyme counterscreen, fluorescence | shares compounds with FBA Mtb inh | 5,600 tested, 81% active; in the data active = inhibition above about 10%
# GDH-TPI dose: GDH-TPI dose response counter-screen for Mtb FBA; shares compounds with FBA Mtb inh; AID 652145; IC50, µM; GDH-TPI coupled enzyme assay, fluorescence, artifact counterscreen; 170 tested, 79% active; call rule not given here
# An asterisk follows results filed as active; nt = no result given; + = active, no number. In the library only some 3.8% were active in any assay of this set; here they are far more common. Rule as the data show it, unless noted: active = inhibition above about 27%; inactive = the rest.
SMILES,PrP UTR inh,Yp Topo-I inh,Mtb hypoxia rep,FBA Mtb inh,PrPC surface inh,GDH-TPI counter-1,Mtb FBA inh conf,GDH-TPI counter-2,others
O=C(NCc1ccccc1F)C1CC(=O)N(c2ccc3c(c2)OCCO3)C1 (stereo unspecified),-7.6,0.7,-10.1,-1.3,-0.3,10.5,nt,nt,
O=C(NN=C1CC2CC=CC12)c1ccc(Br)cc1 (stereo unspecified),nt,nt,2.4,nt,nt,nt,nt,nt,
Cc1nn(-c2ccccc2)c(N2CCCC2)c1C=NNC(=S)Nc1cc(C(F)(F)F)ccc1Cl,nt,nt,7.9,nt,nt,nt,nt,nt,
Cc1ccc(-c2c(C(=O)N/N=C/c3sccc3C)nnn2-c2nonc2N)cc1,-6.1,-10.2,nt,-4.6,2.5,23.6,nt,nt,
CCC(C)C(NC(=O)NC(C)C)C(=O)O (stereo unspecified),nt,nt,10.0,nt,nt,nt,nt,nt,
COc1cccc(-c2nnc(-c3ccco3)o2)c1,-114.2,0.9,21.5,61.5*,-0.7,6.9,+,+,
CCn1cc(CCC(=O)O)c(C)n1,3.7,10.5,0.5,-0.3,7.0,2.2,nt,nt,
CCOC(=O)/C(C#N)=C/c1c(N2CCN(C)CC2)nc2ccccn2c1=O,-10.3,2.8,12.5,-5.4,-13.7,14.7,nt,nt,
COc1ccc(OC)c(C2/C(=C(/O)c3ccccc3)C(=O)C(=O)N2Cc2ccco2)c1 (stereo unspecified),-0.1,3.0,5.2,-1.8,9.0,11.9,nt,nt,
CCC1CCCC1=NNC(=O)c1ccc(Cl)cc1 (stereo unspecified),nt,nt,5.2,nt,nt,nt,nt,nt,
CCCCCCCCCCCCN1C(CC(C)=O)c2cc(F)cc(F)c2S1(=O)=O (stereo unspecified),nt,nt,14.5,nt,nt,nt,nt,nt,
CCOc1ccc(-c2nc(C#N)c(NC3CC3)o2)cc1,-47.1,-4.6,3.3,96.1*,nt,8.1,-3.0,-7.3,
Cn1c(NCCO)nc2c(c1=O)C1(CCCCC1)Cc1ccccc1-2,-16.7,21.0,10.1,70.3*,-5.1,1.4,+,+,
Cc1c(C)c2c(OCC(=O)NCc3cccnc3)cc3c(c2oc1=O)CCC(C)(C)O3,-19.2,-2.8,nt,56.6*,-5.1,21.6,69.0*,52.3*,
CN1CCN(c2cc(-c3cccc(C(=O)O)c3)nc3ccnn23)CC1,nt,-7.3,nt,29.7*,7.0,17.7,54.6*,46.0*,
O=C1/C(=C\c2ccc(O)cc2)SC(=S)N1N=Cc1ccc(O)cc1,nt,nt,1.2,nt,nt,nt,nt,nt,
CCOC(=O)c1cc(-c2cccs2)nc2onc(C)c12,-6.0,-9.6,nt,41.7*,0.5,-6.2,81.8*,74.0*,
COc1ccc(CCCC(=O)NN=Cc2cccc(OC)c2O)cc1C,nt,nt,8.2,nt,nt,nt,nt,nt,
CCCc1cc(=O)oc2cc(OCC(=O)NC(Cc3c[nH]c4ccc(O)cc34)C(=O)O)c(Cl)cc12 (stereo unspecified),-25.0,-1.5,nt,1.1,-5.1,0.0,nt,nt,
CSc1nc(NCC(C)C)c2c3c(sc2n1)CN(C)CC3,4.2,-3.0,-4.9,48.8*,-0.8,10.1,58.7*,57.1*,
COC(=O)c1ccc2[nH]c(C)cc(=O)c2c1,-5.4,0.3,-5.5,33.7*,9.4,11.0,95.3*,84.5*,
Fc1ccc(C2CC(c3cccs3)=NN2c2ccccc2)cc1 (stereo unspecified),3.8,-5.1,-0.6,107.3*,8.0,2.2,32.9*,21.7*,
COc1ccccc1CNC(=O)c1ccccc1N,-10.7,-8.4,5.4,53.8*,nt,-8.3,59.6*,51.1*,
COc1cccc(C2C3=C(CC(C)(C)CC3=O)Nc3n[nH]c(C)c32)c1 (stereo unspecified),-6.6,-11.7,5.3,42.6*,-4.5,12.7,160.8*,131.0*,
COCCCn1c(C(=O)N2CCOCC2)cc2c(=O)n3cccc(C)c3nc21,-22.6,11.6,3.5,72.4*,-7.0,17.9,55.0*,43.4*,
SMILES,PrP UTR inh,Yp Topo-I inh,Mtb hypoxia rep,FBA Mtb inh,PrPC surface inh,GDH-TPI counter-1,Mtb FBA inh conf,GDH-TPI counter-2,others
COc1ccc(C2CC(=O)C=C(c3cc(OC)ccc3OC)C2)cc1 (stereo unspecified),nt,nt,8.1,nt,nt,nt,nt,nt,
CCc1nc(Nc2ccncc2)c2oc3ccccc3c2n1,-13.3,-3.6,-9.7,56.8*,2.3,40.1*,48.8*,40.9*,
CC1CCN(c2nc3c(cc2C#N)COC(C)(C)C3)CC1,-17.9,11.6,4.3,39.6*,-11.5,3.5,90.8*,63.2*,
C/C(=N\Nc1ccccc1)c1cc2ccccc2oc1=O,2.0,-5.0,nt,65.1*,-9.1,10.8,6.0,-7.8,
COc1ccc(NC(=O)C2(C)Cc3c(-c4ccc(NC(C)=O)cc4)ccnc3O2)cc1 (stereo unspecified),nt,-1.6,nt,0.6,-5.2,-8.0,nt,nt,
CC(NC(=O)c1nc[nH]c1C(=O)NCCCCCNC(=O)OC(C)(C)C)C(=O)OC(C)(C)C (stereo unspecified),nt,nt,6.9,nt,nt,nt,nt,nt,
N#C/C(C(=O)NCc1ccccc1)=C1/N=C(NC(=O)c2cccs2)c2ccccc21,-24.5,-9.6,10.9,-3.7,2.2,19.5,nt,nt,
C#CCOC(=O)CCCN1C(=O)c2cccc3cccc(c23)C1=O,nt,-1.1,nt,32.4*,-21.7,22.1,156.3*,121.1*,
COc1ccc(CNC(=O)c2cccc(S(=O)(=O)N3CCN(C)CC3)c2)cc1,-0.3,3.4,7.9,-1.9,-2.4,-7.6,nt,nt,
O=C(c1ccccc1)c1cc2ccc(O)cc2oc1=O,-13.7,2.1,1.6,-9.4,-3.0,0.0,nt,nt,
CCN(CC)C(=O)CSc1nnc(COc2ccc(OC)cc2)n1N,-9.0,4.1,4.3,-1.2,-1.4,1.3,nt,nt,
O=C(CC(c1ccccc1)(c1ccccc1)c1ccccc1)NC(Cc1ccccc1)C(=O)O (stereo unspecified),nt,nt,-1.0,nt,nt,nt,nt,nt,
COCCCNc1ccn2nc(-c3ccc(Cl)cc3)cc2n1,nt,0.1,nt,33.5*,-8.2,13.7,86.7*,76.2*,
O=C(c1cc(COc2cccc3cnccc23)on1)N1CCCC(CCCO)C1 (stereo unspecified),10.6,7.5,-4.6,29.8*,15.0,3.8,192.1*,132.5*,
Cc1ccc2c(COC(=O)CC3Sc4ccccc4NC3=O)cc(=O)oc2c1C (stereo unspecified),-50.5,5.1,-2.8,-2.5,-1.6,2.6,nt,nt,
O=C(NC(NC(=S)Nc1ccccc1C(=O)O)C(Cl)(Cl)Cl)c1ccco1 (stereo unspecified),-6.8,1.6,-3.1,32.9*,-3.0,10.7,2.1,-4.2,
Oc1ccccc1C=Nc1cccc2ccccc12,0.7,0.3,10.3,42.4*,2.2,-7.0,15.3,-2.7,GDH-TPI dose=9.29*
COC(=O)[C@H](Cc1ccccc1)NC(=O)NC(C)CCc1ccccc1 (stereo partly specified),nt,7.0,-2.0,76.8*,-3.3,2.9,+,+,
CCOC(=O)c1ccc(-c2ccc3c(=O)c4ccccc4n(C)c3c2)cc1F,-15.8,10.6,2.6,57.1*,-7.8,13.2,132.7*,116.7*,
COc1ccc(CCNc2nc(C)nc3c2oc2ccccc23)cc1OC,-2.3,14.0,10.0,-0.2,10.8,4.8,nt,nt,
